Measured values reported in PubChem BioAssay AID1159580 (chemical genetic matrix, 2015).
“And” between values parts separate entries of the source, which are not always exact repeats. Identical values can stand only once. Screen size: about 5,500 compounds; about 2,000 (36%) were called active. About 18% were inconclusive and are not listed. No stated cut-off is given here; in the data, active means normalized growth mostly below about 0.91 (no sharp cut-off); inconclusive means no clear call, values can overlap the other calls; inactive means mostly above about 0.92. The list shows a part of the results.

Assay: chemical genetic growth profiling, strain panel (AID 1159580);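 further: tested at 20 µM; growth read once vehicle control cultures reached saturation at 30 °C; 1 = growth at the plate median or of vehicle wells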
Conditions: S. cerevisiae deletion strains, growth OD

Measured: normalized growth

Cc1cccc(CN2CCN(C(c3ccccc3)c3ccc(Cl)cc3)CC2)c1 (stereo not drawn)
0.203 (active) and 0.96 (inactive): locus YJL095W, strain BCK1, stronger effect = lower value
active: locus YAL021C, strain ccr4, stronger effect = lower value 0.543 | locus YAL026C, strain drs2, stronger effect = lower value 0.59 | locus YAL030W, strain snc1, stronger effect = lower value 0.861 | locus YBL061C, strain skt5, stronger effect = lower value 0.771 | locus YBR009C, strain hhf1, stronger effect = lower value 0.58 | locus YBR021W, strain FUR4, stronger effect = lower value 0.645 | locus YBR023C, strain chs3, stronger effect = lower value 0.701 | locus YBR171W, strain sec66, stronger effect = lower value 0.879 | locus YBR231C, strain swc5, stronger effect = lower value 0.636 | locus YBR279W, strain paf1, stronger effect = lower value 0.777 | locus YCL011C, strain gbp2, stronger effect = lower value 0.633 | locus YCL016C, strain dcc1, stronger effect = lower value 0.723 | locus YCL061C, strain MRC1, stronger effect = lower value 0.902 | locus YCL069W, strain vba3, stronger effect = lower value 0.848 | locus YDL035C, strain GPR1, stronger effect = lower value 0.815 | locus YDL040C, strain nat1, stronger effect = lower value 0.922 | locus YDL074C, strain BRE1, stronger effect = lower value 0.498 | locus YDL101C, strain DUN1, stronger effect = lower value 0.887 | locus YDL134C, strain PPH21, stronger effect = lower value 0.806 | locus YDL192W, strain arf1, stronger effect = lower value 0.772 | locus YDR069C, strain doa4, stronger effect = lower value 0.787 | locus YDR162C, strain NBP2, stronger effect = lower value 0.737 | locus YDR195W, strain ref2 1.52 [resistant] | locus YDR297W, strain sur2, stronger effect = lower value 0.885 | locus YDR318W, strain mcm21, stronger effect = lower value 0.828 | locus YDR388W, stronger effect = lower value 0.648 | locus YDR502C, strain sam2, stronger effect = lower value 0.85 | locus YEL003W, strain gim4, stronger effect = lower value 0.793 | locus YEL037C, strain rad23, stronger effect = lower value 0.856 | locus YER015W, strain faa2, stronger effect = lower value 0.561 | locus YER016W, strain bim1, stronger effect = lower value 0.906 | locus YER155C, strain BEM2 (second series), stronger effect = lower value 0.759 | locus YER155C, strain BEM2, stronger effect = lower value 0.862 | locus YFR010W, strain ubp6, stronger effect = lower value 0.699 | locus YGL086W, strain mad1, stronger effect = lower value 0.832 | locus YGL248W, strain PDE1, stronger effect = lower value 0.769 | locus YGL253W, strain hxk2, stronger effect = lower value 0.77 | locus YGR135W, strain pre9, stronger effect = lower value 0.758 | locus YGR252W, strain gcn5, stronger effect = lower value 0.471 | locus YHR013C, strain ard1, stronger effect = lower value 0.54 | locus YHR027C, strain rpn1, stronger effect = lower value 0.68 | locus YHR129C, strain ARP1, stronger effect = lower value 0.842 | locus YHR142W, strain chs7, stronger effect = lower value 0.734 | locus YHR200W, strain rpn10, stronger effect = lower value 0.904 | locus YIL066C, strain RNR3, stronger effect = lower value 0.821 | locus YJL092W, strain hpr5, stronger effect = lower value 0.817 | locus YJL095W, strain BCK1 (second series), stronger effect = lower value 0.332 | locus YJL129C, strain trk1, stronger effect = lower value 0.61 | locus YJL164C, strain tpk1, stronger effect = lower value 0.622 | locus YJL166W, strain qcr8, stronger effect = lower value 0.735 | locus YJL187C, strain SWE1 (second series), stronger effect = lower value 0.731 | locus YJL187C, strain SWE1, stronger effect = lower value 0.878
0.393 (active) and 0.952 (inactive): locus YHR030C, strain SLT2, stronger effect = lower value
inactive: locus YBR229C, strain ROT2, stronger effect = lower value 0.979 | locus YCL029C, strain bik1, stronger effect = lower value 0.961 | locus YCR088W, strain abp1, stronger effect = lower value 0.951 | locus YDL005C, strain med2, stronger effect = lower value 0.999 | locus YDL185W, strain tfp1, stronger effect = lower value 0.99 | locus YDR001C, strain nth1, stronger effect = lower value 0.978 | locus YDR101C, strain arx1, stronger effect = lower value 0.935 | locus YDR137W, strain rgp1, stronger effect = lower value 1.05 | locus YDR159W, strain sac3, stronger effect = lower value 0.925 | locus YDR334W, strain swr1, stronger effect = lower value 0.903 | locus YDR335W, strain msn5, stronger effect = lower value 0.976 | locus YDR392W, strain spt3, stronger effect = lower value 0.875 | locus YEL061C, strain CIN8 (second series), stronger effect = lower value 0.978 | locus YEL061C, strain CIN8, stronger effect = lower value 0.968 | locus YER110C, stronger effect = lower value 0.99 | locus YER111C, strain swi4, stronger effect = lower value 0.96 | locus YER167W, strain BCK2, stronger effect = lower value 0.971 | locus YGL078C, strain dbp3, stronger effect = lower value 0.987 | locus YGL167C, strain pmr1, stronger effect = lower value 0.983 | locus YGL173C, strain kem1, stronger effect = lower value 0.94 | locus YGL227W, strain vid30, stronger effect = lower value 0.963 | locus YGL240W, strain doc1, stronger effect = lower value 0.951 | locus YHR079C, strain IRE1 (second series), stronger effect = lower value 0.942 | locus YHR079C, strain IRE1, stronger effect = lower value 0.934 | locus YHR094C, strain hxt1, stronger effect = lower value 0.986 | locus YIL073C, strain SPO22, stronger effect = lower value 0.951 | locus YIL125W, strain kgd1, stronger effect = lower value 0.993 | locus YIR030C, strain dcg1, stronger effect = lower value 0.979 | locus YJL115W, strain asf1, stronger effect = lower value 0.927 | locus YJL134W, strain LCB3, stronger effect = lower value 0.989 | locus YJL154C, strain vps35, stronger effect = lower value 0.995 | locus YJL168C, strain set2, stronger effect = lower value 0.987 | locus YJR043C, strain POL32, stronger effect = lower value 0.903 | locus YJR066W, strain TOR1, stronger effect = lower value 0.926
